Source: PubChem BioAssay (Tox21)
Records with an inconclusive call do not appear. Activity calls are given as the source filed them. Unless noted, calls follow the shape of the dose curve; as a rule, active = well fitted curve in the direction sought with a large enough effect in the repeat runs; inconclusive = weak or mixed curves; inactive = no such curve, though single readings can be large; an effect the other way counts as inactive or inconclusive.

Columns and labels:
[1] = qHTS RealTime-Glo MT Cell Viability Assay in HEK293 cells - 0 hour (AID 1224880); also: top concentration of the series differs between compounds; nearly all actives have a fitted effect of over 45% in size
Summary of the method: (§1)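 Viable HEK293 cells reduce a cell-permeant prosubstrate; the product diffuses out and is consumed by NanoLuc in the medium to give light. Compounds went in after a 5 h incubation and plates were read over the treatment course.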

[2] = A CellTox Green Cytotoxicity Assay to monitor cytotoxicity in HEK293 cells - 32 hour (AID 1224881); also: nearly all actives have a fitted effect of over 40% in size
Summary of the method: (§2)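 Fluorescence intensity, read at 0, 8, 16, 24, 32 and 40 h of compound treatment, reflected dye binding to DNA of dead HEK293 cells; compounds (23 nL, DMSO) were added 5 h after plating cells with reagent.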

[3] = A CellTox Green Cytotoxicity Assay to monitor cytotoxicity in HepG2 cells - 0 hour (AID 1224882); also: nearly all actives have a fitted effect of over 35% in size
Summary of the method: (§3)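 Using 1536-well format, dye-containing HepG2 suspension was seeded, allowed 5 h at 37 C/5% CO2, dosed by pintool with compounds, positive and negative controls, and imaged for fluorescence across 40 h.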

[4] = A CellTox Green Cytotoxicity Assay to monitor cytotoxicity in HepG2 cells - 32 hour (AID 1224883); also: nearly all actives have a fitted effect of over 50% in size
Summary of the method: as §3

[5] = qHTS RealTime-Glo MT Cell Viability Assay in HepG2 cells - 16 hour (AID 1224885); also: nearly all actives have a fitted effect of over 50% in size
Summary of the method: (§4)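 Viability was tracked continuously by NanoLuc luminescence from prosubstrate reduced by living HepG2 cells, at successive time points over 40 h of compound exposure. Cells with reagent were preincubated 5 h at 37 °C before compound addition.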

[6] = qHTS RealTime-Glo MT Cell Viability Assay in HEK293 cells - 24 hour (AID 1224886); also: top concentration of the series differs between compounds; nearly all actives have a fitted effect of over 50% in size
Summary of the method: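 Viability tracked continuously by luminescence as live cells reduce a prosubstrate for NanoLuc; HEK293 cells preincubated 5 h, compound-treated at 37 C, and read at 0, 8, 16, 24, 32 and 40 h.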

[7] = qHTS RealTime-Glo MT Cell Viability Assay in HEK293 cells - 8 hour (AID 1224887); also: top concentration of the series differs between compounds; nearly all actives have a fitted effect of over 50% in size
Summary of the method: as §1

[8] = A CellTox Green Cytotoxicity Assay to monitor cytotoxicity in HEK293 cells - 16 hour (AID 1224888); also: nearly all actives have a fitted effect of over 35% in size
Summary of the method: as §2

[9] = qHTS RealTime-Glo MT Cell Viability Assay in HepG2 cells - 0 hour (AID 1224889); also: nearly all actives have a fitted effect of over 50% in size
Summary of the method: as §4

[10] = A CellTox Green Cytotoxicity Assay to monitor cytotoxicity in HepG2 cells - 8 hour (AID 1224890); also: nearly all actives have a fitted effect of over 45% in size
Summary of the method: as §3

[11] = qHTS assay to identify small molecule antagonists of the estrogen receptor alpha (ER-alpha) signaling pathway using the BG1 cell line in the presence of 0.1 nM 17-beta-estradiol - cell viability counter screen (AID 1259241); also: nearly all actives have a fitted effect of over 40% in size
Summary of the method: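 Viability in VM7Luc4E2 cells after 22 hr compound exposure under 0.1 nM 17beta-estradiol stimulation, by CellTiter-Fluor.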

[12] = qHTS assay to identify small molecule antagonists of the androgen receptor (AR) signaling pathway using the MDA cell line in the presence of 0.5 nM R1881 - cell viability counter screen (AID 1259242); also: nearly all actives have a fitted effect of over 45% in size
Summary of the method: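 Viability of MDA-kb2 cells was multiplexed with the luciferase AR readout; after 16 hr with compounds and R1881 at 0.5 nM final, CellTiter-Fluor fluorescence was recorded.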

[13] = qHTS assay to identify small molecule HDAC inhibitors (AID 1259364);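 also: wild-type HCT-116 cells with endogenous class I/II HDAC activity; top concentration of the series differs between compounds; nearly all actives have a fitted effect of over 45% in size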
Summary of the method: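 Read-out: luminescence of HDAC-Glo I/II reagent, 30 min RT, reflecting class I/II deacetylase activity in whole HCT-116 cells pre-exposed 2 h to DMSO-dissolved compounds.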

[14] = qHTS assay to identify small molecule HDAC inhibitors - cell viability counter screen (AID 1259365)
Summary of the method: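 Cytotoxicity was gauged in wild-type HCT-116 cells after a brief 2hr treatment with DMSO-dissolved compounds at 37C and 5% CO2, using CellTiter-Glo luminescence developed for 30min at room temperature.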

[15] = qHTS assay to identify small molecule agonists of the sonic hedgehog signaling (Shh) pathway - cell viability counter screen (AID 1259366); also: nearly all actives have a fitted effect of over 50% in size
Summary of the method: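 Stable Gli1-Luc NIH/3T3 clone, 2,000 cells/well. Compound exposure 24hr at 37C. Read-out: CellTiter-Fluor fluorescence.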

[16] = A CellTox Green Cytotoxicity Assay to monitor cytotoxicity in HEK293 cells - 8 hour (AID 1224884); also: nearly all actives have a fitted effect of over 35% in size
Summary of the method: as §2

[17] = molecular target: Androgen receptor (Homo sapiens) (UniProt P10275); experiment: qHTS assay to identify small molecule antagonists of the androgen receptor (AR) signaling pathway using the MDA cell line in the presence of 0.5 nM R1881 (AID 1259243); also: nearly all actives have a fitted effect of over 50% in size
Summary of the method: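 Reporter cells cultured without CO2 receive test chemicals, then 0.5 nM R1881 final; after 16 hr at 37C, ONE-Glo is added and light output recorded.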

[18] = qHTS assay to identify small molecule antagonists of the sonic hedgehog signaling (Shh) pathway - cell viability counter screen (AID 1259367); also: nearly all actives have a fitted effect of over 55% in size
Summary of the method: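 After a 4 hr settling period, 3T3 Gli1-Luc cells were treated with DMSO-dissolved chemicals and conditioned medium, kept 24 hr at 37C in 5% CO2, and assayed for viability by CellTiter-Fluor fluorescence following 1 hr reagent incubation.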

[19] = qHTS assay to identify small molecule phospholipidosis (PLD) inducers (AID 1259344; active = well fitted curve in the direction sought with a large enough effect; an effect the other way counts as inactive or inconclusive)
Summary of the method: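 HepG2 cells grown on collagen I take up LipidTOX Red while exposed to compound for 24 h; after fixation they are imaged at 20x and pit metrics are extracted.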

[20] = molecular target: Estrogen receptor (Homo sapiens) (UniProt P03372); experiment: qHTS assay to identify small molecule antagonists of the estrogen receptor alpha (ER-alpha) signaling pathway using the BG1 cell line in the presence of 0.1 nM 17-beta-estradiol (AID 1259244); also: nearly all actives have a fitted effect of over 50% in size
Summary of the method: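 Estradiol at 0.1 nM (final) stimulates the endogenous ER-alpha of VM7Luc4E2 cells carrying an ERE-driven luciferase; compounds are co-incubated 22 h at 37C and luciferase output quantified by luminescence.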

Measured: Potency

Sequence of Androgen receptor (Homo sapiens) (P10275 whole entry, looked up): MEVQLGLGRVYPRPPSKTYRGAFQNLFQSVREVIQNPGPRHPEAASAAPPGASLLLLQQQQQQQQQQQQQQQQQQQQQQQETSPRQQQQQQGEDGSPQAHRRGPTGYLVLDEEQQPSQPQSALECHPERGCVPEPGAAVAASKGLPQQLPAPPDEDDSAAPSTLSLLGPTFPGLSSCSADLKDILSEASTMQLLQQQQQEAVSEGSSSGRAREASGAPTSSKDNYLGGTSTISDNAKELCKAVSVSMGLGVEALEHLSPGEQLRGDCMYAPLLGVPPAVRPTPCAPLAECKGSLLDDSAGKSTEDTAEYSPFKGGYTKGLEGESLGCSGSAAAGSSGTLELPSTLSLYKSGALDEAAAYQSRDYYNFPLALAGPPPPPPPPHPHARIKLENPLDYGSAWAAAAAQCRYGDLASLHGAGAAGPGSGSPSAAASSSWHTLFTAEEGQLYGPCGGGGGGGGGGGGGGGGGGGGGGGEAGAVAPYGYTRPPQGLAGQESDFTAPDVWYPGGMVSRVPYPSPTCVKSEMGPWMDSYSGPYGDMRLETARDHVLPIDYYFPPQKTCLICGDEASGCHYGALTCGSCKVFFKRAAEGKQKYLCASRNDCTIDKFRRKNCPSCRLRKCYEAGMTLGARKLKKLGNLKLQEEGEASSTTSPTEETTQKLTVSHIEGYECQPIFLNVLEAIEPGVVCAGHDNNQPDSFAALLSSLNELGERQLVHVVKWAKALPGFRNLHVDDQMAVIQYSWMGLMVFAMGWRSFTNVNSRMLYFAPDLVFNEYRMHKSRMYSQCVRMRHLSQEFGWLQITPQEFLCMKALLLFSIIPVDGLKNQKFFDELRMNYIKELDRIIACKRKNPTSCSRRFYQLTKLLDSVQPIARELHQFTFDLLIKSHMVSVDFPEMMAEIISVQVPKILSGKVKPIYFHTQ
Sequence of Estrogen receptor (Homo sapiens) (P03372 whole entry, looked up): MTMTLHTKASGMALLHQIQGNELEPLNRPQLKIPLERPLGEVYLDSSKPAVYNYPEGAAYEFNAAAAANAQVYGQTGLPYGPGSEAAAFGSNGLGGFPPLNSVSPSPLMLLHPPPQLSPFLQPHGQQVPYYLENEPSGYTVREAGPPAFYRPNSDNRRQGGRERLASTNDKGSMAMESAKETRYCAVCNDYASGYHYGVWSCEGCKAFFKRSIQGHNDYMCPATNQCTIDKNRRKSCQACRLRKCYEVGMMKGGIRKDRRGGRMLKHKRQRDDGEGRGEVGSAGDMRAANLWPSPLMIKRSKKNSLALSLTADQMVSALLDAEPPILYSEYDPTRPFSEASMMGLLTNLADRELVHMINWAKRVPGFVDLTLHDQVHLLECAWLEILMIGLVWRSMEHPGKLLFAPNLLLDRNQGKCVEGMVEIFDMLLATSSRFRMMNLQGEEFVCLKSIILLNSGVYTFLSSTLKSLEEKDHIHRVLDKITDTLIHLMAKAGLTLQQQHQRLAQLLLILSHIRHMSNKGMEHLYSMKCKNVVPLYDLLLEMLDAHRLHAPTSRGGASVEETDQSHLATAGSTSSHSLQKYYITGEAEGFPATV

CCC(=O)O[C@@H]1C[C@H]2CC[C@]1(C)C2(C)C
not listed: [16] | [17] | [18] | [19] | [20]
inactive: all other assays above

OCCCO
not listed: [5] | [8] | [12] | [14] | [19] | [20]
inactive: all other assays above

CC(=O)CC/C=C(\C)CC/C=C(\C)CC/C=C(\C)CCC=C(C)C
not listed: [16] | [17] | [20]
inactive: all other assays above

CCOC(C)OCC
not listed: [8] | [16] | [17] | [20]
inactive: all other assays above

NCCOCCOCCN
not listed: [8] | [12] | [16] | [19] | [20]
inactive: all other assays above

CC1(C)[C@@H]2CC[C@]3(C2)[C@@H]1C(=O)CCC3(C)C
not listed: [12] | [16] | [19]
inactive: all other assays above

C=CC(C)(O)CC/C=C(/C)CCC=C(C)C (configuration not stated)
not listed: [16] | [17] | [19] | [20]
inactive: all other assays above

CCCCCO
not listed: [16] | [17] | [19]
inactive: all other assays above
